# Test results: PubChem BioAssay
# “And” between values parts separate entries of the source, which are not always exact repeats. Equal entries are not always repeated. The source made the active and inactive calls. Unless noted, how the calls were made is not given here.
# Assays:
# [1] = compounds altering circadian rhythm period length – cell-based, LOPAC library, luminescence reporter (AID 2774); conditions: circadian reporter cells, at 7 µM, actives lie on both sides;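 further: values are relative to mean of DMSO wells on each plate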
# [2] = test system: Hepatitis C virus NS3 helicase; test: blockers of NS3h binding to ssDNA – biochemical, fluorescence polarization, LOPAC1280 library, primary screen (AID 687035; in the data active means inhibition above about 37%); conditions: Purified HCV NS3 helicase, Cy5-dT15 ssDNA binding fluorescence polarization; stronger effect = higher value; concentration not given here
# [3] = compounds altering Cy5-DNA-NS3h complex signal – biochemical, LOPAC1280, artefact control for HCV NS3 helicase inhibitor project (AID 687037); conditions: Cy5-DNA-NS3h complex fluorescence interference counterscreen
# [4] = test system: Aerobactin synthetase IucA (Klebsiella pneumoniae); test: inhibition of K. pneumoniae IucA enzyme – biochemical, Tocris library, absorbance (AID 1345561); conditions: purified IucA enzyme assay, absorbance (OD) read-out; stronger effect = lower value;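 tested at 8 µM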;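 further: 100% = enzyme without compound and 0% = no enzyme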
# [5] = viability loss with induced miR-34 in A549 – imaging, A549 dox-inducible miR-34, nuclei and caspase counts, primary screen (AID 1347080;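 active means compounds whose cell count with miR-34 switched on is under 0.7 times the count with it off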); conditions: A549 miR-34 inducible, Hoechst nuclei count, 48 h
# [6] = chitosan synthesis blockers in C. neoformans – flow cytometry, Cibacron Brilliant Red staining (AID 1347148); conditions: Cryptococcus neoformans chitosan, stronger effect = lower value; at 10 µM unless noted;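 further: compound exposure lasted three days at 37 degrees C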
# [7] = blockers of cellular phospholipid synthesis – cell-based, LOPAC library, screen 4, primary screen (AID 1347384); conditions: animal cells, phospholipid biosynthesis inhibition screen; at 10 µM
# [8] = galactose survival enhancers in mitochondrial complex I cybrids – cell-based, galactose medium, ATP luminescence, primary screen (AID 1645843;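 active means z-score of at least 1.8 in each of two replicates, scored against plate mean and spread of sample wells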;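 further: positive z means more ATP and so rescue of galactose-driven cybrid death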); conditions: complex I mutant cybrid cells, 72 h, stronger effect = higher value
# [9] = compounds altering HSF1 focus formation in cells – imaging, Selleck Cancer Library (AID 1347162; in the data active means plate-normalised HSF1 focus index below about 0.46); conditions: human cells, HSF1 nuclear foci imaging, at 10 µM; SSMD: measured here: HSF1 foci SSMD mean; cell count: measured here: cell number; plate-normalised HSF1 focus index: stronger effect = lower value
# [10] = MELAS cybrid and Rieske KO viability enhancers – cell-based, MELAS cybrids, Rieske KO mouse fibroblasts, CellTiter-Glo, primary screen (AID 1508586;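 active means mean z-score across replicates of 1.96 or higher in either the MELAS or the Rieske mutant cell line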;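 further: z relative to plate mean and SD of compound and empty wells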); conditions: low glucose
# [11] = drug combination growth inhibition, ovarian cancer – cell-based, oncology-focused library, rucaparib conditional, profiling panel (AID 1508598;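 active means normalized viability below 100% at a tested concentration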); conditions: patient-derived ovarian cancer cells, CellTiter-Glo viability, 144 h, stronger effect = lower value
# [12] = stronger effect = lower value, cell number ratio, induced over uninduced
# [13] = measured here: relative caspase fold change +Dox/-Dox
# [14] = measured here: total cells with miR-34 induction, stronger effect = lower value
# [15] = measured here: total cells without miR-34 induction
smiles,measurement,setting,value
O=C1C(SCCO)=C(SCCO)C(=O)c2ccccc21,period change,[1],-0.12 h (inactive)
same,inhibition,[2],-3% (inactive)
same,fluorescence ratio (interference),[3],1 (inactive)
same,remaining activity,[4],112% (inactive)
same,fold change,[5]; [12],1.25 (inactive) and 0.776 (inactive) and 0.848 (inactive)
same,fold change,[5]; [13],0.902 and 1.05 and 1.12
same,cell count,[5]; [14],1490 and 1050 and 1210
same,cell count,[5]; [15],1190 and 1350 and 1420
same,fold fluorescence,[6],6.37 [at 161.1 µM] (inactive)
same,outcome,[7],inactive
same,z-score,[8],-1.04 (inactive) and -0.82 (inactive)
CCN(CC)CCCCNc1ncc2cc(-c3c(Cl)cccc3Cl)c(NC(=O)NC(C)(C)C)nc2n1,remaining activity,[4],131% (inactive)
same,fold change,[5]; [12],0.841 (inactive) and 1.42 (inactive)
same,fold change,[5]; [13],1.06 and 1.08
same,cell count,[5]; [14],938 and 569
same,cell count,[5]; [15],1110 and 401
same,outcome,[7],inactive
same,z-score,[8],-0.7 (inactive) and -1 (inactive)
CC(NC(=O)c1ccccc1N=Cc1c(O)ccc2ccccc12)c1ccccc1 (stereo unspecified),remaining activity,[4],102% (inactive)
same,fold change,[5]; [12],0.954 (inactive) and 0.917 (inactive)
same,fold change,[5]; [13],0.477 and 1.5
same,cell count,[5]; [14],7190 and 7160
same,cell count,[5]; [15],7540 and 7810
same,SSMD,[9],1.72
same,cell count,[9],7320
same,plate-normalised HSF1 focus index,[9],1.11 (inactive)
same,z-score,"[10]; MELAS cybrid survival, CellTiter-Glo 48 h, stronger effect = higher value",-0.168 (inactive)
same,z-score,"[10]; Rieske KO mouse fibroblast survival, CellTiter-Glo 72 h",-0.189
same,viability,"[11]; at 0.000305 µM, OCI-C5x cells, with rucaparib 10 µM, 100% = cells with rucaparib alone",111% (inactive)
same,viability,"[11]; at 0.000305 µM, OCI-C5x cells, without rucaparib",99.9% (active)
same,viability,"[11]; at 0.000305 µM, OCI-P5x cells, with rucaparib 20 µM, 100% = cells with rucaparib alone",102% (inactive)
same,viability,"[11]; at 0.000305 µM, OCI-P5x cells, without rucaparib",90.3% (active)
same,viability,"[11]; at 0.00122 µM, OCI-C5x cells, with rucaparib 10 µM, 100% = cells with rucaparib alone",122% (inactive)
same,viability,"[11]; at 0.00122 µM, OCI-C5x cells, without rucaparib",121% (inactive)
same,viability,"[11]; at 0.00122 µM, OCI-P5x cells, with rucaparib 20 µM, 100% = cells with rucaparib alone",103% (inactive)
same,viability,"[11]; at 0.00122 µM, OCI-P5x cells, without rucaparib",95.7% (active)
same,viability,"[11]; at 0.00488 µM, OCI-C5x cells, with rucaparib 10 µM, 100% = cells with rucaparib alone",119% (inactive)
same,viability,"[11]; at 0.00488 µM, OCI-C5x cells, without rucaparib",126% (inactive)
same,viability,"[11]; at 0.00488 µM, OCI-P5x cells, with rucaparib 20 µM, 100% = cells with rucaparib alone",106% (inactive)
same,viability,"[11]; at 0.00488 µM, OCI-P5x cells, without rucaparib",96.5% (active)
same,viability,"[11]; at 0.0195 µM, OCI-C5x cells, with rucaparib 10 µM, 100% = cells with rucaparib alone",121% (inactive)
same,viability,"[11]; at 0.0195 µM, OCI-C5x cells, without rucaparib",119% (inactive)
same,viability,"[11]; at 0.0195 µM, OCI-P5x cells, with rucaparib 20 µM, 100% = cells with rucaparib alone",114% (inactive)
same,viability,"[11]; at 0.0195 µM, OCI-P5x cells, without rucaparib",100% (active)
same,viability,"[11]; at 0.0781 µM, OCI-C5x cells, with rucaparib 10 µM, 100% = cells with rucaparib alone",112% (inactive)
same,viability,"[11]; at 0.0781 µM, OCI-C5x cells, without rucaparib",119% (inactive)
same,viability,"[11]; at 0.0781 µM, OCI-P5x cells, with rucaparib 20 µM, 100% = cells with rucaparib alone",108% (inactive)
same,viability,"[11]; at 0.0781 µM, OCI-P5x cells, without rucaparib",102% (inactive)
same,viability,"[11]; at 0.313 µM, OCI-C5x cells, with rucaparib 10 µM, 100% = cells with rucaparib alone",116% (inactive)
same,viability,"[11]; at 0.313 µM, OCI-C5x cells, without rucaparib",118% (inactive)
same,viability,"[11]; at 0.313 µM, OCI-P5x cells, with rucaparib 20 µM, 100% = cells with rucaparib alone",108% (inactive)
same,viability,"[11]; at 0.313 µM, OCI-P5x cells, without rucaparib",104% (inactive)
same,viability,"[11]; at 1.25 µM, OCI-C5x cells, with rucaparib 10 µM, 100% = cells with rucaparib alone",116% (inactive)
same,viability,"[11]; at 1.25 µM, OCI-C5x cells, without rucaparib",126% (inactive)
same,viability,"[11]; at 1.25 µM, OCI-P5x cells, with rucaparib 20 µM, 100% = cells with rucaparib alone",115% (inactive)
same,viability,"[11]; at 1.25 µM, OCI-P5x cells, without rucaparib",109% (inactive)
same,viability,"[11]; at 5 µM, OCI-C5x cells, with rucaparib 10 µM, 100% = cells with rucaparib alone",105% (inactive)
same,viability,"[11]; at 5 µM, OCI-C5x cells, without rucaparib",143% (inactive)
same,viability,"[11]; at 5 µM, OCI-P5x cells, with rucaparib 20 µM, 100% = cells with rucaparib alone",112% (inactive)
same,viability,"[11]; at 5 µM, OCI-P5x cells, without rucaparib",108% (inactive)
same,z-score,[8],0.205 (inactive)
O=C(OCCN1CCOCC1)C1(c2ccccc2)CCCCC1,period change,[1],-0.085 h (inactive)
same,inhibition,[2],-2% (inactive)
same,fluorescence ratio (interference),[3],1 (inactive)
same,remaining activity,[4],124% (inactive)
same,fold change,[5]; [12],1.05 (inactive) and 1.02 (inactive)
same,fold change,[5]; [13],1.06 and 0.742
same,cell count,[5]; [14],10700 and 8020
same,cell count,[5]; [15],10200 and 7840
same,outcome,[7],inactive
same,z-score,[8],-0.08 (inactive) and -0.97 (inactive)
CC(C)(C=O)Cc1cc(C(C)(C)C)c(O)c(C(C)(C)C)c1,period change,[1],0.05 h (inactive)
same,inhibition,[2],0% (inactive)
same,fluorescence ratio (interference),[3],1 (inactive)
same,remaining activity,[4],125% (inactive)
same,fold change,[5]; [12],1.05 (inactive) and 0.927 (inactive)
same,fold change,[5]; [13],1.79 and 0.718
same,cell count,[5]; [14],9400 and 9850
same,cell count,[5]; [15],8980 and 10600
same,outcome,[7],inactive
same,z-score,[8],-1.33 (inactive) and -0.18 (inactive)
CC1CCN(CC[C@H]2CCCN2S(=O)(=O)c2cccc(O)c2)CC1,period change,[1],0.055 h (inactive)
same,inhibition,[2],-3% (inactive)
same,fluorescence ratio (interference),[3],1 (inactive)
same,remaining activity,[4],106% (inactive)
same,fold change,[5]; [12],0.975 (inactive) and 0.908 (inactive)
same,fold change,[5]; [13],1.72 and 0.97
same,cell count,[5]; [14],9460 and 8490
same,cell count,[5]; [15],9700 and 9350
same,outcome,[7],inactive
same,z-score,[8],-0.155 (inactive) and -0.32 (inactive)
NC[C@@H]1O[C@H](C23CC4CC(CC(C4)C2)C3)Cc2c1ccc(O)c2O,period change,[1],0.01 h (inactive)
same,inhibition,[2],-3% (inactive)
same,fluorescence ratio (interference),[3],0.9 (inactive)
same,remaining activity,[4],123% (inactive)
same,fold change,[5]; [12],1.09 (inactive) and 0.908 (inactive)
same,fold change,[5]; [13],1.75 and 0.979
same,cell count,[5]; [14],4260 and 7980
same,cell count,[5]; [15],3890 and 8790
same,outcome,[7],inactive
same,z-score,[8],-1.5 (inactive) and -0.775 (inactive)
CCCc1c(-c2ccc(O)cc2)nn(-c2ccc(O)cc2)c1-c1ccc(O)cc1,period change,[1],0.165 h (inactive)
same,inhibition,[2],-1% (inactive)
same,fluorescence ratio (interference),[3],1 (inactive)
same,remaining activity,[4],109% (inactive)
same,fold change,[5]; [12],1.09 (inactive) and 0.887 (inactive) and 1.03 (inactive)
same,fold change,[5]; [13],1.1 and 0.322 and 0.755
same,cell count,[5]; [14],8030 and 5050 and 7250
same,cell count,[5]; [15],7380 and 5690 and 7020
same,outcome,[7],inactive
same,z-score,[8],1.27 (inactive) and 1.6 (inactive)
NCC(O)(CS(=O)(=O)O)c1ccc(Cl)cc1 (stereo unspecified),period change,[1],0.035 h (inactive)
same,inhibition,[2],-2% (inactive)
same,fluorescence ratio (interference),[3],1 (inactive)
same,remaining activity,[4],105% (inactive)
same,fold change,[5]; [12],0.977 (inactive)
same,fold change,[5]; [13],2.17 and 0.803
same,cell count,[5]; [14],9480 and 8580
same,cell count,[5]; [15],9700 and 8780
same,outcome,[7],inactive
same,z-score,[8],0.265 (inactive) and -0.115 (inactive)
CCCN(CC1CC1)c1nc(C)nc(Nc2c(Cl)cc(Cl)cc2Cl)c1Cl,period change,[1],0.125 h (inactive)
same,inhibition,[2],-2% (inactive)
same,fluorescence ratio (interference),[3],1 (inactive)
same,remaining activity,[4],116% (inactive)
same,fold change,[5]; [12],1.08 (inactive) and 0.941 (inactive)
same,fold change,[5]; [13],0.691 and 0.818
same,cell count,[5]; [14],9180 and 7650
same,cell count,[5]; [15],8510 and 8120
same,outcome,[7],inactive
same,z-score,[8],-1.02 (inactive) and -0.83 (inactive)
Cc1cccc(C(=O)NCN2CCN(c3ccccc3C#N)CC2)c1,period change,[1],0.095 h (inactive)
same,inhibition,[2],-3% (inactive)
same,fluorescence ratio (interference),[3],1 (inactive)
same,remaining activity,[4],92.5% (inactive)
same,fold change,[5]; [12],0.97 (inactive) and 0.957 (inactive)
same,fold change,[5]; [13],0.725 and 1.8
same,cell count,[5]; [14],9570 and 9300
same,cell count,[5]; [15],9870 and 9720
same,outcome,[7],inactive
same,z-score,[8],-0.125 (inactive) and 0.395 (inactive)
